# Assay outcomes deposited in PubChem by ICCB-Longwood Screening Facility, Harvard Medical School.
# Sa growth inh = blocks Staphylococcus aureus growth | AID 720641 | relative growth, % (no concentration beside the values) | S. aureus RN4220 growth, OD600, 20 h, 42 °C; active compounds read low | 170,000 tested, 0.53% active;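 active means relative growth at most 50% at the other temperature and 20+ points below 30 °C, or under 10% at both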
# S aureus helic = S. aureus DNA helicase inhibition | purified S. aureus helicase, fluorescence unwinding assay | inhibition, % (test concentration not listed) | 120,000 tested, 0.05% active | AID 485395; in the data active means inhibition above about 25%, passing the limit was not always enough
# A number is an active result; 0 = inactive; - = not tested or not shown. This is one part of a sample in which hits are shown more often than they occur.
SMILES,Sa growth inh,S aureus helic
CN1CCc2cc3c(c4c2C1Cc1ccccc1-4)OCO3 (stereo not drawn),0.1,0
CC(C)Nc1ccc(Nc2ccccc2)cc1,4.5,0
CC(=O)Nc1ccc(-c2ccccc2)cc1,0,-
Nc1nnc(CCN2CCCC2)s1,0,0
CN(C)[C@@H]1C(=O)C(C(N)=O)=C(O)[C@@]2(O)C(=O)C3=C(O)c4c(O)cccc4[C@@](C)(O)[C@H]3C[C@@H]12,-0.1,-
Cc1ccc(C(O)CN)cn1 (stereo not drawn),0,0
Cc1ccc2c(c1)C1CN(C)CCC1N2Sc1ccc(Cl)cc1 (stereo not drawn),-1.3,0
CN(C)C(=S)SSC(=S)N(C)C,-0.7,-
CC12CN3CC(C)(CN(C1)C3(C)C)C2O (stereo not drawn),0,0
COc1ccc2c(c1OC)C(=O)OC2C1c2cc3c(cc2CCN1C)OCO3 (stereo not drawn),0,0
O=CNc1nonc1NNc1nonc1NC=O,0,0
Cc1cccc(N2CCN(Cc3ccccc3F)CC2)c1C,0,0
Cc1ccc(C(O)(c2ccc(C)c(C)c2)C2CN3CCC2CC3)cc1C (stereo not drawn),22.6,0
CNC(=O)O/N=C/c1[nH]ncc1Br,0,0
Fc1ccc(NC(=S)NC2CN3CCC2CC3)cc1 (stereo not drawn),0,0
Cn1c(=O)c2ncnnc2n(C)c1=O,5.9,0
O=P1(N2CCCCCC2)CC=CC1,0,0
Cc1ccc2c(c1)C1CN(C)CCC1N2C(=O)Cc1cccs1 (stereo not drawn),0,0
N#CSC12CN3CN(CN(C3)C1)C2,0,0
CCOc1ccc(NC2=NC(C)CS2)cc1 (stereo not drawn),0,0
CCCCCCCCCCCCCCCC[N+](C)(C)C,-0.5,-
CCOP1(=S)Oc2cc(Cl)ccc2C(C(F)(F)F)(C(F)(F)F)O1 (stereo not drawn),0,0
OC(c1cccs1)(c1cccs1)C1CN2CCC1CC2 (stereo not drawn),0,0
CC(C)(C)c1c(O)[nH]c(=S)[nH]c1=O,0,0
